Data: PubChem BioAssay (NCATS)
Records with an inconclusive call do not appear. Unmarked numbers belong to inactive results. Active and inactive are the calls of the source. Calls come from the whole dose curve; as a rule, active = well fitted cell-killing curve with a large enough effect; inconclusive = small, poorly fitted or top-dose-only effect, or effect the other way; inactive = no such curve, though single readings can be large or run the other way.

experiment: Viability qHTS for spleen associated tyrosine kinase inhibitor (SYKi) drug resistant MV4-11 cells (AID 1963824); conditions: SYKi-resistant MV4-11 viability, CellTiter-Glo, 72 h; series mostly up to 45 µM; viability, % of control: at the top concentration; note: nearly all actives have a fitted effect of over 35% in size
In short: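 SYK inhibitor-resistant MV4-11 AML cells, 500 per well, added to predispensed compounds and incubated 72 hr at 37 C, 5% CO2. Viability measured by CellTiter-Glo luminescence after 10 min at room temperature.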
Potency is the fitted concentration of half-maximal effect.

Compound	Potency	viability, % of control
Cc1cc(C)cc(Oc2ccc(CNC(=O)[C@H](C)N)cc2C)c1	16.6 µM (active)	–
C=C1C(=O)O[C@@H]2CC(C)=C([C@@H](C)CCCO)[C@@H](OC(=O)C(C)C)[C@H]12	4.04 µM (active)	–
COc1ccc(-c2cnc3ccc(NCc4ccc(S(N)(=O)=O)cc4)nn23)cc1OC	1.64 µM (active)	–
O=C(O)Cc1cn([C@@H]2OC[C@@H](O[C@@H]3O[C@H](CO)[C@@H](O)[C@H](O)[C@H]3O)[C@H](O)[C@H]2O[C@@H]2O[C@H](CO)[C@@H](O)[C@H](O)[C@H]2O)c2ccccc12	–	90.6% [at 17.3 µM]
C/C=C(\C)C(=O)O[C@@H]1[C@@H](C)[C@]2(O)[C@@H]3C=C(C)C(=O)[C@H]3CC(CO)=C[C@H]2C2C(C)(C)[C@@]21OC(=O)C(C)CC (stereo not given in full)	0.448 µM (active)	–
CSCC1OC(n2cnc3c(N)ncnc32)C(O)C1O (stereo not given)	–	76.5%
C[C@]12CC/C(=N\OCC(=O)O)C=C1CC[C@@H]1[C@@H]2[C@@H](O)C[C@@]2(C)[C@H]1CC[C@]2(O)C(=O)CO	–	106%
C=C1C(=O)OC[C@@H]1C/C=C(\C)CC1CC(C)C(=O)O1 (stereo not given in full)	13 µM (active)	–
COc1cc(O)c2c(=O)c(O)c(-c3ccc(O)c(O)c3)oc2c1	8.2 µM (active)	–
O=C(/C=C/c1c(C(=O)O)[nH]c2cc(Cl)cc(Cl)c12)Nc1ccccc1	–	92.9%
C[C@@H]1O[C@@H](O[C@H]2[C@H](O[C@H]3CC[C@@]4(C)C(CC[C@]5(C)C4C=C[C@]46OC[C@@]7(CCC(C)(C)C[C@H]74)[C@@H](O)C[C@]65C)[C@]3(C)CO)O[C@H](CO)[C@@H](O)[C@@H]2O[C@@H]2O[C@H](CO)[C@@H](O[C@@H]3O[C@@H](C)[C@H](O)[C@@H](O)[C@H]3O)[C@H](O)[C@H]2O)[C@H](O)[C@H](O)[C@H]1O (stereo not given in full)	4.37 µM (active)	–
C=C1CCN([C@H](C)[C@](O)(Cn2cncn2)c2ccc(F)cc2F)CC1	14.6 µM (active)	–
CC1=C(COC2OC(CO)C(O)C(O)C2O)C(C(CO)C(=O)O)CC1 (stereo not given)	–	104%
CC1CC(=O)C2=C(O1)OC1(C)CCC3C(C)(C)C4OC4C(=O)C3(C)C1C2 (stereo not given)	–	87.9%
C=C1C(OC2OCC(O)C(O)C2O)CC2C(C)(C)C(O)CCC2(C)C1CC/C(C)=C\CO (stereo not given)	7.09 µM (active)	–
O=C(NO)c1cnc(N2CCN(S(=O)(=O)c3ccc4ccccc4c3)CC2)nc1	–	6.92% [at 17.3 µM]
CCCCC1CCN(CCCN2C(=O)CCc3ccccc32)CC1	2.59 µM (active)	–
CC1CCC2(NC1)OC1CC3C4CC=C5CC(O[C@@H]6O[C@H](CO)[C@@H](O[C@@H]7O[C@@H](C)[C@H](O)[C@@H](O)[C@H]7O)[C@H](O)[C@H]6O[C@@H]6O[C@@H](C)[C@H](O)[C@@H](O)[C@H]6O)CCC5(C)C4CCC3(C)C1C2C (stereo not given in full)	5.51 µM (active)	–
CS(=O)(=O)c1ccc(-c2cn3ccccc3n2)cc1	–	75.9%
O=[N+]([O-])c1ccc(-[n+]2nc(-c3ccccc3)nn2-c2ccc(I)cc2)cc1	–	57.5%
CC[C@H](C(=O)Nc1ccccc1N1CCCC1)c1ccccc1	23.1 µM (active)	–
C[C@@H]1O[C@@H](O[C@H]2[C@H](O[C@H]3CC[C@@]4(C)C(CC[C@]5(C)C4CC=C4[C@@H]6CC(C)(C)CC[C@]6(C(=O)O)CC[C@]45C)[C@]3(C)CO)OC[C@H](O)[C@@H]2O)[C@H](O)[C@H](O[C@@H]2OC[C@@H](O)[C@H](O)[C@H]2O)[C@H]1O (stereo not given in full)	4.91 µM (active)	–
CC(C)CN(C[C@@H](O)[C@H](Cc1ccccc1)NC(=O)O[C@@H]1CO[C@H]2OCC[C@H]21)S(=O)(=O)c1ccc(N)cc1	–	79.5%
COc1ccccc1-c1c[nH]c2ncc(-c3cncc(C(=O)N(C)C)c3)cc12	1.84 µM (active)	–
NC(=O)c1csc(C2OC(CO)C(O)C2O)n1 (stereo not given)	8.2 µM (active)	–
